In the supplement of paper PMC10037445:
Whole data set: some 2,900 compounds, median “NF-kB SEAP reporter activity, fold change vs agonist alone” near 0.99, cut for the highest 2% near 2.6. The sample as a whole holds a higher share of the highest values than the screen did.

Experiments:
[1] = system: RAW-Dual; experiment: NF-kB SEAP reporter activity, fold change vs agonist alone; cytotoxicity flag (confluency mask): cytotoxic (confluency <70% of control); higher = enhanced NF-kB activity
How it was run: (§1)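 RAW-Dual macrophages (50,000 cells/well in DMEM, 384-well plates) received 50 nL of library stock by pin tool, then a PRR agonist 1 h later, and were kept at 37 °C, 5% CO2. After 20 hours, supernatant was read for IRF by QuantiLuc luminescence and for NF-κB by QuantiBlue absorbance at 620 nm. Reporter activity is fold change over agonist-alone wells. Cytotoxic wells had IncuCyte confluency below 70% of agonist controls in both mask sets.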

[2] = system: RAW-Dual; experiment: NF-kB SEAP reporter activity, fold change vs agonist alone; cytotoxicity flag (confluency mask): not cytotoxic; higher = enhanced NF-kB activity
How it was run: as §1

[3] = system: RAW-Dual; experiment: NF-kB SEAP reporter activity, fold change vs agonist alone; higher = enhanced NF-kB activity; conditions: library stock concentration (final ~1000-fold dilution): 10 mM
How it was run: as §1

[4] = agonist: ODN 1826 (TLR9) 0.5 ug/mL
[5] = agonist: Pam2CSK4 (TLR2/6) 0.1 ug/mL
[6] = agonist: Pam3CSK4 (TLR2/1) 0.1 ug/mL
[7] = cytotoxicity flag (confluency mask): not cytotoxic, agonist: MPLA (TLR4) […]
[8] = cytotoxicity flag (confluency mask): cytotoxic (confluency <70% of control), agonist: Imiquimod (TLR7) […]
[9] = cytotoxicity flag (confluency mask): cytotoxic (confluency <70% of control), agonist: MPLA (TLR4) […]
[10] = cytotoxicity flag (confluency mask): not cytotoxic, agonist: Imiquimod (TLR7) […]

Structure (SMILES): CCN(CC)CCNC(=O)c1c(C)[nH]c(/C=C2/C(=O)Nc3ccc(-c4csc(-c5ccccc5)n4)cc32)c1C (library stock concentration (final ~1000-fold dilution): 10 mM)
- NF-kB SEAP reporter activity ([1]; agonist: LPS (TLR4) 0.1 ug/mL): 0.882
- NF-kB SEAP reporter activity [1, 4]: 0.397
- NF-kB SEAP reporter activity [1, 5]: 0.37
- NF-kB SEAP reporter activity [1, 6]: 0.645

Structure (SMILES): COc1ccc(NC(=O)c2ccc(C(=N)N(C)C)cc2)c(C(=O)Nc2ccc(Cl)cn2)c1.O=C(O)/C=C\C(=O)O (library stock concentration (final ~1000-fold dilution): 10 mM)
- NF-kB SEAP reporter activity ([2]; agonist: LPS (TLR4) 0.1 ug/mL): 0.955
- NF-kB SEAP reporter activity [2, 4]: 0.994
- NF-kB SEAP reporter activity [2, 5]: 1.1
- NF-kB SEAP reporter activity [2, 6]: 1.06

Structure (SMILES): COc1ccc(NC(=O)c2ccc(C(=N)N(C)C)cc2)c(C(=O)Nc2ccc(Cl)cn2)c1.O=C(O)/C=C\C(=O)O
- NF-kB SEAP reporter activity [3, 7]: 0.953

Structure (SMILES): COc1cc2c(Oc3ccc4[nH]c(C)cc4c3F)ncnc2cc1OCCCN1CCCC1
- NF-kB SEAP reporter activity [3, 8]: 1.98
- NF-kB SEAP reporter activity [3, 9]: 1.96

Structure (SMILES): COc1cc2c(Oc3ccc4[nH]c(C)cc4c3F)ncnc2cc1OCCCN1CCCC1.O=C(O)/C=C\C(=O)O
- NF-kB SEAP reporter activity [3, 9]: 2.65

Structure (SMILES): COc1cc2c(Oc3ccc4[nH]c(C)cc4c3F)ncnc2cc1OCCCN1CCCC1.O=C(O)/C=C\C(=O)O (library stock concentration (final ~1000-fold dilution): 10 mM)
- NF-kB SEAP reporter activity ([1]; agonist: LPS (TLR4) 0.1 ug/mL): 2.81
- NF-kB SEAP reporter activity [1, 4]: 0.402
- NF-kB SEAP reporter activity [1, 5]: 1.61
- NF-kB SEAP reporter activity [1, 6]: 1.15

Structure (SMILES): COc1cc2c(Oc3ccc4[nH]c(C)cc4c3F)ccnc2cc1OCC1(N)CC1.Cl.Cl (library stock concentration (final ~1000-fold dilution): 10 mM)
- NF-kB SEAP reporter activity ([1]; agonist: LPS (TLR4) 0.1 ug/mL): 1.7
- NF-kB SEAP reporter activity [1, 4]: 0.29
- NF-kB SEAP reporter activity [1, 5]: 1.17
- NF-kB SEAP reporter activity [1, 6]: 1.74

Structure (SMILES): COc1cc2c(Oc3ccc4[nH]c(C)cc4c3F)ncnc2cc1OCCCN1CCCC1 (library stock concentration (final ~1000-fold dilution): 10 mM)
- NF-kB SEAP reporter activity ([1]; agonist: LPS (TLR4) 0.1 ug/mL): 0.671
- NF-kB SEAP reporter activity [1, 4]: 0.212
- NF-kB SEAP reporter activity [1, 5]: 1.03
- NF-kB SEAP reporter activity [1, 6]: 1.37

Structure (SMILES): COc1cc2c(Oc3ccc4[nH]c(C)cc4c3F)ccnc2cc1OCC1(N)CC1.Cl.Cl
- NF-kB SEAP reporter activity [3, 8]: 1.53
- NF-kB SEAP reporter activity [3, 9]: 1.89

Structure (SMILES): Cl.Nc1ccc(N=Nc2ccccc2)c(N)n1
- NF-kB SEAP reporter activity [3, 10]: 1.1
- NF-kB SEAP reporter activity [3, 7]: 1.08

Structure (SMILES): Cl.Nc1ccc(N=Nc2ccccc2)c(N)n1 (library stock concentration (final ~1000-fold dilution): 10 mM)
- NF-kB SEAP reporter activity ([2]; agonist: LPS (TLR4) 0.1 ug/mL): 1.22
- NF-kB SEAP reporter activity [2, 4]: 0.928
- NF-kB SEAP reporter activity [2, 5]: 1.09
- NF-kB SEAP reporter activity [2, 6]: 0.933

Structure (SMILES): Nc1nc(=O)n(C2CSC(CO)O2)cc1F (stereo not given) (library stock concentration (final ~1000-fold dilution): 10 mM)
- NF-kB SEAP reporter activity ([2]; agonist: LPS (TLR4) 0.1 ug/mL): 0.99
- NF-kB SEAP reporter activity [2, 4]: 1.1
- NF-kB SEAP reporter activity [2, 5]: 1.1
- NF-kB SEAP reporter activity [2, 6]: 1.13

Structure (SMILES): Nc1nc(=O)n(C2CSC(CO)O2)cc1F (stereo not given)
- NF-kB SEAP reporter activity [3, 10]: 0.983
- NF-kB SEAP reporter activity [3, 7]: 1.14

Structure (SMILES): CCC(C)SSc1ncc[nH]1 (stereo not given)
- NF-kB SEAP reporter activity [3, 10]: 1.51
- NF-kB SEAP reporter activity [3, 7]: 1.85

Structure (SMILES): CCC(C)SSc1ncc[nH]1 (stereo not given) (library stock concentration (final ~1000-fold dilution): 10 mM)
- NF-kB SEAP reporter activity ([2]; agonist: LPS (TLR4) 0.1 ug/mL): 4.74
- NF-kB SEAP reporter activity [2, 4]: 2.67
- NF-kB SEAP reporter activity [2, 5]: 1.44
- NF-kB SEAP reporter activity [2, 6]: 2.7

Structure (SMILES): Cc1[nH]c(/C=C2\C(=O)Nc3ccc(S(=O)(=O)Cc4c(Cl)cccc4Cl)cc32)c(C)c1C(=O)N1CCCC1CN1CCCC1 (stereo not given) (library stock concentration (final ~1000-fold dilution): 10 mM)
- NF-kB SEAP reporter activity ([1]; agonist: LPS (TLR4) 0.1 ug/mL): 0.658
- NF-kB SEAP reporter activity [1, 4]: 1.39
- NF-kB SEAP reporter activity [1, 5]: 0.551
- NF-kB SEAP reporter activity [1, 6]: 0.886

Structure (SMILES): Cc1[nH]c(/C=C2\C(=O)Nc3ccc(S(=O)(=O)Cc4c(Cl)cccc4Cl)cc32)c(C)c1C(=O)N1CCCC1CN1CCCC1 (stereo not given)
- NF-kB SEAP reporter activity [3, 8]: 2.04
- NF-kB SEAP reporter activity [3, 9]: 1.3
